Results on 23 compounds are retold here after PubChem BioAssay (EPA / NIEHS).

Each structure is given as a SMILES string. Records with an inconclusive call do not appear. The source made the active and inactive calls. The calls were made as follows, unless noted: active = hit-call score of the fitted dose curve at least 0.9, where 1 is the maximum; inactive = score below 0.9.

Test [1] is described as follows: ATG_NF_kB_CIS: Attagene CIS-FACTORIAL HepG2 Assay for human Nuclear Factor Kappa B (NF-kB) (AID 2282991). The note with it: HepG2 Attagene cis-factorial NF-kB reporter mRNA; actives raise or lower the signal. The method in brief:
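Transient MRTU transfection of human HepG2 liver cells → 24 h chemical exposure → total RNA, oligo(dT) RT → PCR, 6-FAM primer extension, HpaI digest 2 h 37 C → CE fragment analysis. Bidirectional fitting, DMSO negative control.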

The nature of test [2]: ATG_NRF2_ARE_CIS: Attagene CIS-FACTORIAL HepG2 Assay for human Nuclear Factor Erythroid 2 Related Factor 2 (NFR2) response to Antioxidant Response Elements (ARE) (AID 2282992).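 As to AC50: reporter mRNA level measured by RT-PCR and capillary electrophoresis fluorescence.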 The note with it: HepG2 Attagene ARE/NRF2 reporter, transcription factor activity; actives raise or lower the signal. The method in brief:
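Endogenous transcription factor activity in human liver HepG2 cells is tracked via a cis-element-driven reporter within a multiplexed set. mRNA induction is read by RT-PCR and capillary electrophoresis after 24 h, with DMSO as baseline.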

The nature of test [3]: ATG_Oct_MLP_CIS: Attagene CIS-FACTORIAL HepG2 Assay for human Octamer-Binding Transcription Factor (Oct) (AID 2282993). As to conditions: HepG2 Attagene cis-factorial Oct reporter, mRNA; actives raise or lower the signal. The procedure, abridged:
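Using HepG2 cells bearing transfected cis-reporter constructs, mRNA induction was read after 24 h by fluorescent RT-PCR and capillary electrophoresis, with DMSO defining baseline for gain- or loss-of-signal fits.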

In test [4] the target is Cellular tumor antigen p53 (Homo sapiens) (UniProt P04637). The experiment in a line: ATG_p53_CIS: Attagene CIS-FACTORIAL HepG2 Assay for human p53 Transcription Factor (AID 2282994). The note with it: HepG2 p53 cis-element reporter, Attagene mRNA; actives raise or lower the signal. The method in brief:
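Steps: transfect HepG2 with multiplexed cis reporter constructs; dose chemicals 24 h; extract RNA, reverse-transcribe, PCR-amplify reporter sequences; FAM-label, HpaI-digest, resolve fragments by CE. Activity fitted both directions relative to DMSO.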

Test [5] addresses human Peroxisome Proliferator-activated Receptor delta (PPARd), PPARD (gene 5467) (UniProt Q03181). The experiment in a line: ATG_PPARd_TRANS: Attagene TRANS-FACTORIAL HepG2 Assay for human Peroxisome Proliferator-activated Receptor delta (PPARd) (AID 2283002; active = hit-call score of the fitted dose curve at least 0.9, where 1 is the maximum). The procedure, abridged: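 Read-out is induced reporter mRNA, quantified by RT-PCR with fluorescent labelling and capillary electrophoresis after 24 h dosing. Cells are HepG2 transiently carrying multiple GAL4-UAS reporter units driven by exogenous NR-GAL4 chimeras; DMSO serves as baseline.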

Test [6] addresses human Peroxisome Proliferator-activated Receptor alpha (PPARa), PPARA (gene 5465) (UniProt Q07869). The experiment in a line: ATG_PPARa_TRANS: Attagene TRANS-FACTORIAL HepG2 Assay for human Peroxisome Proliferator-activated Receptor alpha (PPARa) (AID 2283001; active = hit-call score of the fitted dose curve at least 0.9, where 1 is the maximum;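 as to AC50: potency for gain of reporter signal over DMSO so agonist or activator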). The method in brief:
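Transfected HepG2 cells treated with test chemical for 24 h. RNA isolated, reverse-transcribed with oligo(dT), PCR-amplified, FAM-labelled and HpaI-digested. Fragments sized by capillary electrophoresis; gain-of-signal fit relative to DMSO.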

A short description of test [7]: BSK_3C_TissueFactor: BioMAP Diversity Plus: 3C Assay for Tissue Factor Biomarker Activity (AID 2282997). The note with it: BioMAP 3C HUVEC, tissue factor biomarker readout; actives raise or lower the signal. The method in brief:
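HUVEC, 3C system, 24 h post-dose; Tissue Factor by ELISA; bidirectional fit vs DMSO baseline.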

Test [8] is described as follows: BSK_3C_uPAR: BioMAP Diversity Plus: 3C Assay for Urokinase-type plasminogen activator receptor (uPAR) Biomarker Activity (AID 2282998). The note with it: BioMAP 3C HUVEC, uPAR biomarker ELISA; actives raise or lower the signal. The method in brief:
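In this endothelial cell-based assay, human umbilical vein primary cells were treated with chemicals and harvested at 24 h. uPAR was quantified using ELISA, with gains or losses fitted relative to DMSO controls.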

Test [9] in a line: BSK_3C_VCAM1: BioMAP Diversity Plus: 3C Assay for Vascular cell adhesion molecule 1 (VCAM1) Biomarker Activity (AID 2282999). As to conditions: BioMAP 3C HUVEC, VCAM1 ELISA, cytokine-stimulated; actives raise or lower the signal. The procedure, abridged:
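Activity fitted in both directions relative to DMSO, with ELISA measurement of the surface marker on primary HUVEC (3C) at 24 h post-treatment; parallel SRB staining (0.1% SRB, TCA-fixed, 560 nm) flagged overt cytotoxicity.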

A short description of test [10]: BSK_4H_Eotaxin3: BioMAP Diversity Plus: 4H Assay for Eotaxin 3 Biomarker Activity (AID 2283000).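 As to outcome: CCL26 protein level quantified by ELISA in parallel with SRB cytotoxicity check.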 The note with it: primary human endothelial cells (HUVEC); actives raise or lower the signal. The method in brief:
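Readout is Eotaxin-3 (CCL26) level by ELISA in primary human umbilical vein endothelial cells harvested 24 h after chemical exposure; activity fitted in both directions against DMSO control.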

Sequence of human Peroxisome Proliferator-activated Receptor delta (PPARd), PPARD (gene 5467) (Q03181 whole entry, looked up, the tested form may be a part): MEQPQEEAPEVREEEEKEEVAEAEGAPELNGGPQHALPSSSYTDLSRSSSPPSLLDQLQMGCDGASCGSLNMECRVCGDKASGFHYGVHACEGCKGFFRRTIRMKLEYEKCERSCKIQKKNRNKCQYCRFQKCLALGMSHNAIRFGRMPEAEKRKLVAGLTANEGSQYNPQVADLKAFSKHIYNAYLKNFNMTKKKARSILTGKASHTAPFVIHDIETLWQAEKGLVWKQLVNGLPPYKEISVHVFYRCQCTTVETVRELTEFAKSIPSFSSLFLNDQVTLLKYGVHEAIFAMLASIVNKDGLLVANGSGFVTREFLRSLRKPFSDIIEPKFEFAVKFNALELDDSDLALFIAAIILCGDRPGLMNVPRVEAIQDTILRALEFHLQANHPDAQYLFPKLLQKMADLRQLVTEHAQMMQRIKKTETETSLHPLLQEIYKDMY
Sequence of Cellular tumor antigen p53 (Homo sapiens) (P04637 whole entry, looked up, the tested form may be a part): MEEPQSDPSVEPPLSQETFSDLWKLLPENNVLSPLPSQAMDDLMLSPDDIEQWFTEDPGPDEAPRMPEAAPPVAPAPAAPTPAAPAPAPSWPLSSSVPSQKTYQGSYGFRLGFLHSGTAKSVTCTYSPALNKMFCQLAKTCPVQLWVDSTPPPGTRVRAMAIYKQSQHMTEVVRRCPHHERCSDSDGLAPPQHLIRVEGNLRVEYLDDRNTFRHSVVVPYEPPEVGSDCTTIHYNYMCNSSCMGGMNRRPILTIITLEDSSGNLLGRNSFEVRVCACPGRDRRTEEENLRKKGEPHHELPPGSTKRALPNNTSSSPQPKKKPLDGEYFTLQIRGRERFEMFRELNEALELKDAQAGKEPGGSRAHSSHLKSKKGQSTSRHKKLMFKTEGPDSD
Sequence of human Peroxisome Proliferator-activated Receptor alpha (PPARa), PPARA (gene 5465) (Q07869 whole entry, looked up, the tested form may be a part): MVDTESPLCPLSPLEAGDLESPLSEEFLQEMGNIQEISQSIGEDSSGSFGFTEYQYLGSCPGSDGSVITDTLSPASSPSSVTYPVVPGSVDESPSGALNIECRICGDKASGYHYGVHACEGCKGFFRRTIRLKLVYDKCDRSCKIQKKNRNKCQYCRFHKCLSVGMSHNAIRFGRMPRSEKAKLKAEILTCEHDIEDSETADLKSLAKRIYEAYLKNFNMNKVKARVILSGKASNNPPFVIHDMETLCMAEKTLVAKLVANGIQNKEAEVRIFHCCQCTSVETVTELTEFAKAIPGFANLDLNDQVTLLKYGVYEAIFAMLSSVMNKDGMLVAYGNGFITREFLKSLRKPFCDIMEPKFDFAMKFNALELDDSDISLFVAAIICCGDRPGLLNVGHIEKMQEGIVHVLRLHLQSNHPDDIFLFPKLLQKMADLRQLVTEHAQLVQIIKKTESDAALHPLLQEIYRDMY

Turning to `C=C(C)[C@@H]1CC=C(C=O)CC1`, the compound was called inactive in test [1], in [3], in [4] and in [5]. For the same compound, the concentration at half-maximal activity (AC50) in test [2] was 80.5 µM (active).

As for `C[As+](C)(C)CC(=O)[O-]`, the compound was called inactive in test [1], in test [2] and in [4].

`FC(F)OCC(F)(F)C(F)(F)F`: the call in test [1], in [2], in [3], in [4] and in [5] was inactive.

Consider `CC1(C)COP(Oc2ccccc2)OC1`, for which the compound was classed as inactive in [1], in [2], in test [3], in test [6] and in test [5].

As to `CC(=O)C(F)(F)C(F)(F)F`, the result in test [1], in test [2], in [3], in test [4] and in test [5] was inactive.

Turning to `Oc1cc(Cl)c(Cl)cc1Cl`, the outcome in [1], in test [2], in test [9] and in [6] was inactive. The AC50 in test [3] is 66.2 µM (active); in test [7] it was 20 µM (active); in [8], 14.7 µM (active); in test [10], 27.6 µM (active).

`O=C(O)C1(c2ccc3c(c2)OC[C@H](Cc2ccc(-c4ccccc4)cc2)[C@H]3O)CCCC1`: the outcome in test [1], in test [3], in [7] and in [10] was inactive. Further, the AC50 in test [2] is 8.26 µM (active); in test [8] it was 29.9 µM (active); in [9], 20 µM (active); in test [6], 11 µM (active).

For `O=C(NC(=O)c1c(F)cccc1F)Nc1cc(Cl)c(F)c(Cl)c1F`, the compound was called inactive in test [1], in test [2] and in test [4].

As to `C1CCC(C2CCCCC2)CC1`, the outcome in [1], in test [3] and in [5] was inactive. For the same compound, in test [2], the AC50 was 23.8 µM (active).

As for `O=[N+]([O-])c1cccc2ccccc12`, the result in test [1], in test [4], in [7], in [8], in test [9] and in [10] was inactive. The call in test [6] was inactive. The AC50 in [2] is 23.7 µM (active).

Take `CC(C)O.CC(C)O.OCCN(CCO)CCO.OCCN(CCO)CCO.[Ti]`: the compound was classed as inactive in [1], in [2], in test [3], in test [7], in test [8] and in test [9]. Besides, the outcome in test [10] and in test [6] was inactive.

Take `O=C1C=CC(=O)c2ccccc21`: the result in test [1], in test [4] and in [6] was inactive. For the same compound, the half-maximal activity concentration (AC50) in test [2] is 2.23 µM (active); in test [7], 1.93 µM (active); in test [8], 1.7 µM (active); in test [9] it was 3.48 µM (active); in [10] it was 2.17 µM (active).

`COC(=O)Nc1cccc(OC(=O)Nc2cccc(C)c2)c1`: the compound was called inactive in test [1], in test [2], in test [3], in test [4] and in [5].

For the compound `CC(C)[N+](=O)[O-]`, the compound was classed as inactive in test [1], in [2], in test [3], in [4] and in [5].

Consider `Oc1c(Br)cc(Br)cc1Br`, for which the result in test [1], in test [7], in test [10] and in test [5] was inactive. The concentration at half-maximal activity (AC50) in test [2] was 26.9 µM (active); in [3], 57.1 µM (active); in test [8], 30.1 µM (active); in test [9], 31.4 µM (active); in test [6] it was 13.3 µM (active).

For the compound `O=C(NC(=O)c1c(F)cccc1F)Nc1cc(Cl)c(Oc2ncc(C(F)(F)F)cc2Cl)c(Cl)c1`, the outcome in test [1], in [3], in test [4] and in test [5] was inactive. Further, in test [2], the concentration at half-maximal activity (AC50) is 31.9 µM (active).

In the case of `Clc1cccc(Cl)c1`, the compound was classed as inactive in test [1], in [2], in [3], in test [7], in test [8] and in test [9]. Further, the result in test [10] and in test [5] was inactive.

`O=C/C(Cl)=C(/Cl)C(=O)O`: the AC50 in [1] is 35.2 µM (active); in [2], 26.1 µM (active); in test [3] it was 144 µM (active). The compound was classed as inactive in [6].

In the case of `Cc1cc(Cl)ccc1OC(C)C(=O)O` (centres undefined), the compound was classed as inactive in test [1], in test [2], in [4], in test [7], in test [8] and in test [9]. Besides, the result in test [10], in test [6] and in test [5] was inactive.

Take `C[C@]12CC[C@@H](O)C[C@@H]1CC[C@@H]1[C@@H]2CC[C@]2(C)C(=O)CC[C@@H]12`: the outcome in test [1], in [2], in [4], in [7], in [8] and in test [9] was inactive. Moreover, the result in [10] and in [6] was inactive.

As to `OCCN(CCO)CCO`, the compound was called inactive in test [1], in [2], in test [3], in test [7], in test [8] and in test [9]. Besides, the outcome in test [10] and in test [6] was inactive.

For the compound `CC(C)(C)c1ccccc1O`, the AC50 in test [1] was 164 µM (active); in [3] it was 138 µM (active). Also, the call in test [2], in [7], in [8], in [9], in [10] and in [6] was inactive.

With `O=[N+]([O-])c1cc([As](=O)(O)O)ccc1O`, the outcome in test [1], in [2], in [3], in test [4] and in test [5] was inactive.
